# Screens: PubChem, National Center for Advancing Translational Sciences (NCATS)
# HT1080-NT tox – kills 2HG-producing HT-1080-NT fibrosarcoma cells; HT-1080-NT fibrosarcoma viability, CellTiter-Glo ATP luminescence, 48 h; Potency, µM (series often up to 46.1 µM), inactives show at the highest dose activity, negative = less viability, usual class: cytotoxic; actives 1.6% (n = 360,000);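 note: NT is the 2HG producing partner of a matched IDH1 knockdown line; 0% = DMSO-treated cells and -100% = media-only wells without cells; nearly all actives have a fitted effect of over 55% in size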
#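 A 48-hour cytotoxicity screen used HT-1080-NT cells plated 2 hours before compound delivery. ATP-based CellTiter-Glo luminescence measured viability, normalized to DMSO and no-cell controls.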
# ATXN viability – cell viability loss in ATXN counter-screen; actives 0.49% (n = 400,000); Potency, µM (titrated, usually from 56.7 µM), actives largely listed as cytotoxic; S2 cells (HEK-293 line with an ATXN2-luciferase reporter) viability, CellTiter-Fluor protease fluorescence, 24 h; note: nearly all actives have a fitted effect of over 40% in size
# TGFb SMAD3 inh – TGF-b pathway inhibition; HepG2 CAGA-GFP TGF-b/SMAD3 reporter, GFP fluorescence, 18 h; TGF-beta stimulated, 500 pg/mL final; Potency, µM (titrated, usually from 46.1 µM), for the others: at the highest dose activity, negative = inhibition, most hits filed as inhibitors; actives 1.2% (n = 410,000); AID 588855; note: % is set by controls: 0 for no effect and ±100 for the full control effect; nearly all actives have a fitted effect of over 65% in size
#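 HEPG2 CAGA-GFP, 1000 cells/well; 2 h settle, 37 C; cpd via pin tool; TGF-b 500 pg/mL final; 18 h, 37 C; GFP imaging ex488/em500-530; %Activity normalised to -TGF-b and +DMSO controls; CRC fit, curve class.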
# ATXN2 expr inh – inhibitors of ATXN2 expression. HEK-293 ATXN2-luciferase reporter, luminescence, 24 h. Potency, µM (titrated, usually from 57 µM), without a hit: at the top dose activity change, negative = inhibition, most hits filed as inhibitors. actives 0.72% (n = 360,000). AID 1745845; note: % is set by controls: 0 for no effect and ±100 for the full control effect; nearly all actives have a fitted effect of over 55% in size
#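 qHTS (up to 57 uM final) was run with 24 h compound exposure of reporter cells at 37 °C. Each well was multiplexed: SteadyGlo luminescence measured ATXN2-luciferase expression after a fluorogenic Gly-Phe-AFC viability readout (25 uM final).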
# HepG2 tox-1 – kills HepG2 cells in TGF-b inhibitor counter-screen | HepG2 CAGA-GFP viability, ATP luminescence, 18 h | Potency, µM (series often up to 46.1 µM), without a hit: at the top dose activity change, negative = cytotoxicity, actives largely listed as cytotoxic | actives 0.76% (n = 410,000) | AID 588856
#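 CellTiter-Glo luminescence gave cytotoxicity after 18 hours at 37 degrees C. The cells were HepG2 CAGA-GFP in 1% FBS DMEM, stimulated with 500 pg/mL TGF-beta after compound addition. %Activity was normalised to no-cell wells (complete cell-killing) and DMSO (no toxicity), and curves were fitted and classified.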
# HT1080 IDH1KD tx – toxicity to HT-1080 IDH1 knockdown cells (counter line); HT-1080 IDH1 knockdown viability, ATP luminescence, 48 h; Potency, µM (series often up to 46.1 µM), for inactives: top-dose activity, negative = toxicity, most hits filed as cytotoxic; actives 2% (n = 360,000); AID 686971;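 note: 0% = DMSO wells and -100% = cell-free medium wells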
#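 Viability of IDH1-knockdown HT-1080 fibrosarcoma cells was assessed by CellTiter-Glo after 48 h at 37 °C with titrated compound; concentration-effect curves were classified by fit quality and response size.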
# TGFb confirm – confirmation of TGF-b signaling inhibitors in HepG2 reporter cells | actives 63% (n = 1,600) | shares compounds with TGFb SMAD3 inh | HepG2 CAGA-GFP TGF-b reporter, GFP fluorescence, 18 h; cells stimulated with TGF-beta, 500 pg/mL | Potency, µM (top dose mostly 46.1 µM), without a hit: at the highest dose activity, negative = inhibition, usual class: inhibitors; note: % is set by controls: 0 for no effect and ±100 for the full control effect; nearly all actives have a fitted effect of over 65% in size
# HepG2 tox-2 – toxic to HepG2 cells in TGF-b counterscreen | shares compounds with TGFb SMAD3 inh | HepG2 CAGA-GFP viability, ATP luminescence, 18 h; cells stimulated with TGF-beta, 500 pg/mL | Potency, µM (top dose mostly 46.1 µM), without a hit: top-dose activity, negative = cytotoxicity, usual class: inhibitors | actives 27% (n = 1,600) | AID 720535; note: % is set by controls: 0 for no effect and ±100 for the full control effect; nearly all actives have a fitted effect of over 70% in size
# TGFb CCL64 inh – TGF-b inhibition, CCL64 orthogonal assay; actives 41% (n = 1,600); AID 720536; CCL64 CAGA-GFP reporter, TGF-b stimulated, GFP fluorescence, 18 h; Potency, µM (doses to about 46.1 µM), without a hit: top-dose activity, negative = inhibition, most hits filed as inhibitors; shares compounds with TGFb SMAD3 inh; note: nearly all actives have a fitted effect of over 65% in size
# TGFb COP inh – blocks TGF-b signaling in HepG2 COP reporter; HepG2 COP-GFP TGF-b reporter, GFP fluorescence, 18 h; cells stimulated by added recombinant TGF-beta; Potency, µM (top dose mostly 46.1 µM), without a hit: at the highest dose activity, negative = inhibition, most hits filed as inhibitors; actives 3% (n = 1,600); AID 720537; shares compounds with TGFb SMAD3 inh; note: nearly all actives have a fitted effect of over 70% in size
# * = called active by the depositor; i = inactive; ? = inconclusive; · = no result shown. This is a sample that favours compounds with a hit; in the whole collection about 3.8% have one here. Calls come from the whole dose curve; as a rule, active = well fitted curve in the direction sought with a large enough effect; inconclusive = small, poorly fitted or top-dose-only effect, or another doubt; inactive = no such curve, though single readings can be large; an effect the other way counts as inactive or inconclusive. Potency is the fitted concentration of half-maximal effect.
SMILES,HT1080-NT tox,ATXN viability,TGFb SMAD3 inh,ATXN2 expr inh,HepG2 tox-1,HT1080 IDH1KD tx,TGFb confirm,HepG2 tox-2,TGFb CCL64 inh,TGFb COP inh
CCOc1ccc(Nc2nc(-c3c(C)nc4ccccn34)cs2)cc1,·,·,·,-9%,·,·,·,·,·,·
C=C1C=C(C(F)F)n2ncc(C(=O)NCc3ccc(OC)c(OC)c3)c2N1,·,·,-4%,·,10%,·,·,·,·,·
O=C(C1=C[C@@H](c2ccc(C(F)(F)F)cc2)C[C@@H](OCc2ccc(CO)cc2)O1)N1CCN(Cc2ccccc2)CC1,-30%,?,14µM*,?,-5%,-30%,18µM*,-26%,?,27%
Cc1ccc(C)c(N2CCN(C(=O)c3ccc4[nH]c(C)c(C)c4c3)CC2)c1,·,·,-24%,·,-84%,·,·,·,·,·
O=C(Nc1cccc(C(=O)OCc2cc(=O)n3c4c(sc3n2)CCCC4)c1)c1cccc(F)c1,·,·,?,·,-58%,·,·,·,·,·
CCN(C[C@H]1N[C@@](Cc2ccccc2)(C(=O)OC)[C@H]2C(=O)N(Cc3ccccc3)C(=O)[C@@H]12)C(=O)Nc1ccc(C)cc1,?,?,?,-9%,-13%,?,15µM*,-14%,?,13%
CCOC(=O)N1CCN(CCC(=O)c2ccc(Cl)cc2)CC1,?,i,?,-3%,-59%,-18%,·,·,·,·
OCCCNc1c2ccccc2nc2ccccc12,23µM*,?,4.5µM*,?,23%,12µM*,13µM*,13µM*,?,25%
CN(Cc1cccs1)c1nc(-c2cccnc2)nc2ccccc12,-5%,·,14µM*,-24%,-8%,-3%,26µM*,?,18µM*,40%
COc1ccc2sc(-c3ccccc3OC)c(-c3ccc(OCCN4CCOCC4)cc3)c2c1,-19%,i,-2%,-6%,1%,-25%,·,·,·,·
Cc1ccc(Nc2nc(N)c([N+](=O)[O-])c(NCCO)n2)cc1C,-17%,i,?,9%,9%,-1%,·,·,·,·
O=C1N[C@@H](c2ccccc2)COC(=O)[C@@H](Cc2ccc(F)cc2)CC/C=C/C[C@@H]1CC(=O)N(CCO)Cc1ccccc1,?,18µM*,?,?,0%,?,15µM*,-21%,?,25%
CC(=O)NCCNc1nc(NCc2cccs2)nc2ccsc12,-2%,i,-1%,14%,-1%,11%,·,·,·,·
O=C(CSc1nnc(-c2ccc(F)cc2)c2ccccc12)Nc1ccccc1,-10%,i,13µM*,38%,-4%,-19%,15µM*,-5%,-10%,-14%
Oc1ccccc1-c1n[nH]c(-c2ccccc2O)n1,?,?,2.8µM*,-19%,-61%,?,?,?,?,4%
Cc1ccccc1Cn1cnc2nc3c(cc2c1=O)CC(C)CC3 (configuration not stated),·,i,12%,18%,4%,·,·,·,·,·
S=C(Nc1ccccn1)c1ccccn1,?,i,7.1µM*,5%,-62%,?,-22%,?,?,6%
COc1cccc([C@@H](C)NCCCc2ccccc2Cl)c1,·,·,·,4%,·,·,·,·,·,·
N#C/C(=N\Nc1ccc(Cl)c(Cl)c1)C(=O)C1CC1,?,·,7.1µM*,-19%,-29%,2.9µM*,2.3µM*,6.5µM*,6.5µM*,64%
CSCCC(NS(=O)(=O)c1cccc(C(F)(F)F)c1)C(=O)Nc1ccccc1N1CCCC1 (configuration not stated),2%,?,14µM*,1%,-27%,-4%,16µM*,-7%,16µM*,-1%
CCN(CC)C(=O)c1ccc2nc3ccccc3nc2c1,-11%,i,10µM*,19%,-88%,-22%,?,12µM*,2%,23%
Cc1nc(S(=O)(=O)N2CCN(c3cccc(Cl)c3)CC2)cn1C,·,i,6%,-5%,-23%,·,·,·,·,·
CCOC(=O)c1sc(N(Cc2ccccc2)C(=O)COC(=O)c2ccccc2O)nc1C,12%,i,-1%,23%,2%,2%,·,·,·,·
CC(=O)Nc1c(Br)cc2c(c1Br)C(=O)c1ccccc1-2,7%,?,1%,9%,2%,2%,·,·,·,·
Cc1ccc(C2(c3ccc(C)cc3)CC2C(=O)Nc2ccc([N+](=O)[O-])cc2O)cc1 (configuration not stated),21µM*,·,4µM*,16µM*,11µM*,16µM*,5.8µM*,8.2µM*,7.3µM*,?
